# According to the supplement of paper PMC9135407:
# “And” between values parts separate entries of the source, which are not always exact repeats. Equal entries are not always repeated. Structures can show the parent of a compound that is named as a salt. Out of some 5,800 compounds screened, about 620 (11%) showed activity. The list comes from a sample in which actives are over-represented; it also holds similar structures and randomly drawn compounds. Unmarked numbers belong to inactive results.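 The calls were made as follows: active = score above a cut-off or among the top three wells of a plate; in these data no inactive exceeds 0.85.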
# Test system: primary human hepatic stellate cells (donor 1)
# Assay: scaled lipid accumulation score (0 = DMSO-like, 1 = nortriptyline-like); higher = stronger HSC inactivation (lipid re-accumulation), active = hit call of the paper
# Details: 48 h
# [1] = library stock concentration: 10 mM
# [2] = library stock concentration: 1 mM
# [3] = library stock concentration: 3.33 mM
# [4] = library stock concentration: 80 uM
# [5] = library stock concentration: 400 uM
# [6] = library stock concentration: 2 mM
smiles,measurement,setting,value
CC(=O)NCCCCCC(=O)O [Acexamic acid],scaled lipid accumulation score,[1],0.236
CC(C)CCOc1ccc(NC(=S)Nc2ccc(OCCC(C)C)cc2)cc1 [Thiocarlide],scaled lipid accumulation score,[2],≤ 0
CN1C(=O)CC[C@H]1c1cccnc1 [(-)-Cotinine],scaled lipid accumulation score,[1],≤ 0 and 0.057
CN1C(=O)CC[C@H]1c1cccnc1 [Cotinine],scaled lipid accumulation score,[1],≤ 0
same,scaled lipid accumulation score,library stock concentration: 11.3 mM,≤ -0.001
CN1C(=O)CC[C@H]1c1cccnc1 [Cotinine (-)],scaled lipid accumulation score,,≤ 0
O=c1ccc2cc(O)c(O)cc2o1 [Esculetin],scaled lipid accumulation score,,≤ 0
same,scaled lipid accumulation score,[1],≤ 0
O=c1ccc2ccccc2o1 [Coumarin],scaled lipid accumulation score,[3],≤ 0
same,scaled lipid accumulation score,[1],≤ 0 and 0.012
"O=Nc1ccc2oc(=O)ccc2c1 [6-Nitroso-1,2-benzopyrone]",scaled lipid accumulation score,[1],0.9 (active)
CC(C)n1c(/C=C/C(O)CC(O)CC(=O)O)c(-c2ccc(F)cc2)c2ccccc21 (configuration not stated) [Fluvastatin Sodium],scaled lipid accumulation score,[3],0.188
same,scaled lipid accumulation score,[1],0.219
CC(C)n1c(/C=C/C(O)CC(O)CC(=O)O)c(-c2ccc(F)cc2)c2ccccc21 (configuration not stated) [fluvastatin],scaled lipid accumulation score,[1],0.549
CC(C)n1c(/C=C/C(O)CC(O)CC(=O)O)c(-c2ccc(F)cc2)c2ccccc21 (configuration not stated) [Fluvastatin sodium salt],scaled lipid accumulation score,,0.403
COc1cc(C)c(Cc2cnc(N)nc2N)cc1OC,scaled lipid accumulation score,[1],≤ 0
Clc1ccc2c(N3CCN(CCCN4CCN(c5ccnc6cc(Cl)ccc56)CC4)CC3)ccnc2c1 [Piperaquine tetraphosphate tetrahydrate],scaled lipid accumulation score,[1],0.316
O=C(OCC(O)CO)c1ccccc1Nc1ccnc2cc(Cl)ccc12 (configuration not stated) [Glafenine hydrochloride],scaled lipid accumulation score,,≤ 0
CCN(CC)CCCC(C)Nc1ccnc2cc(Cl)ccc12 (configuration not stated) [Chloroquine phosphate],scaled lipid accumulation score,library stock concentration: 6.3 mM,0.285
CCN(CC)CCCC(C)Nc1ccnc2cc(Cl)ccc12 (configuration not stated) [Chloroquine diphosphate],scaled lipid accumulation score,,0.679
same,scaled lipid accumulation score,[1],≤ 0 and 0.428
O=C(OCC(O)CO)c1ccccc1Nc1ccnc2cc(Cl)ccc12 (configuration not stated) [Glafenine],scaled lipid accumulation score,[1],≤ 0
CCN(CC)Cc1cc(Nc2ccnc3cc(Cl)ccc23)ccc1O.Cl.Cl.O.O [Amodiaquin dihydrochloride dihydrate],scaled lipid accumulation score,,1.22 (active)
CCN(CCO)CCCC(C)Nc1ccnc2cc(Cl)ccc12 (configuration not stated) [Hydroxychloroquine sulfate],scaled lipid accumulation score,[1],0.161
Cc1nc2cc3nc(-c4cccs4)cnc3cc2n1C,scaled lipid accumulation score,[3],≤ 0
Cc1csc(-c2nnc(Nc3ccc(Oc4ncccc4-c4ccnc(N)n4)cc3)c3ccccc23)c1,scaled lipid accumulation score,[3],≤ 0
same,scaled lipid accumulation score,[1],≤ 0
CCCCCCCCCCCCCCCCC/C=C/C(=O)O [.DELTA.2-trans Eicosenoic Acid],scaled lipid accumulation score,[2],≤ 0
Cc1oncc1C(=O)Nc1ccc(C(F)(F)F)cc1 [Leflunomide],scaled lipid accumulation score,,≤ 0
same,scaled lipid accumulation score,[4],0.045
same,scaled lipid accumulation score,[5],≤ 0
same,scaled lipid accumulation score,[6],≤ 0
same,scaled lipid accumulation score,[3],≤ 0
O=C(Nc1cc(C(F)(F)F)cc(C(F)(F)F)c1)c1cc(Cl)ccc1O [listing 1 of 3 here],scaled lipid accumulation score,[3],0.722
O=C(Nc1ccc([N+](=O)[O-])cc1Cl)c1cc(Cl)ccc1O [Niclosamide] [listing 1 of 2 here],scaled lipid accumulation score,,0.776
O=C(Nc1cc(C(F)(F)F)cc(C(F)(F)F)c1)c1cc(Cl)ccc1O [listing 2 of 3 here],scaled lipid accumulation score,[1],1.61 (active)
O=C(Nc1cc(C(F)(F)F)cc(C(F)(F)F)c1)c1cc(Cl)ccc1O [IKK-2 Inhibitor V],scaled lipid accumulation score,[3],≤ 0
O=C(Nc1ccccc1)c1cc([N+](=O)[O-])ccc1Cl,scaled lipid accumulation score,[2],≤ 0
same,scaled lipid accumulation score,[3],0.023
same,scaled lipid accumulation score,[1],≤ 0 and 0.358 and 0.105
O=C(Nc1ccc([N+](=O)[O-])cc1Cl)c1cc(Cl)ccc1O [Niclosamide] [listing 2 of 2 here],scaled lipid accumulation score,library stock concentration: 6.1 mM,1.15 (active)
same,scaled lipid accumulation score,[1],1.08 (active)
O=C(Nc1cc(C(F)(F)F)cc(C(F)(F)F)c1)c1cc(Cl)ccc1O [listing 3 of 3 here],scaled lipid accumulation score,[1],1.1 (active)
O=c1oc(-c2ccc(C(F)(F)F)cc2)nn1Cc1cc(Cl)ccc1O,scaled lipid accumulation score,[1],0.172
O=C(Nc1ccccc1)c1ccccc1O [Salicylanilide],scaled lipid accumulation score,[3],≤ 0
same,scaled lipid accumulation score,library stock concentration: 9.4 mM,0.019
same,scaled lipid accumulation score,[1],0.041
C[C@]12CC[C@@H]3c4ccc(O)cc4CC[C@H]3[C@@H]1C[C@H](O)[C@@H]2O,scaled lipid accumulation score,[1],≤ 0
O=C1CCC(c2ccc(-n3ccnc3)cc2)=NN1 [Imazodan],scaled lipid accumulation score,[1],≤ -0.07
CC(C)n1cnc2c(NCc3ccccc3)nc(NCCCO)nc21 [Bohemine],scaled lipid accumulation score,[4],≤ -0.001
same,scaled lipid accumulation score,[5],≤ -0.001
same,scaled lipid accumulation score,[6],≤ -0.001
same,scaled lipid accumulation score,[3],≤ 0
same,scaled lipid accumulation score,[1],0.099
Cc1cc(OCc2nnc(SC3CCCC3)n2-c2cccnc2)ccc1-c1ccc(S(C)(=O)=O)cc1,scaled lipid accumulation score,[3],0.619
same,scaled lipid accumulation score,[1],0.187
CN(C)[C@@H]1C(O)=C(C(=O)NCN2CCCC2)C(=O)[C@@]2(O)C(O)=C3C(=O)c4c(O)cccc4[C@@](C)(O)[C@H]3C[C@@H]12,scaled lipid accumulation score,[1],≤ 0
CN(C)[C@@H]1C(O)=C(C(=O)NCN2CCCC2)C(=O)[C@@]2(O)C(O)=C3C(=O)c4c(O)cccc4[C@@](C)(O)[C@H]3C[C@@H]12 [Rolitetracycline],scaled lipid accumulation score,,≤ 0
CC(=O)N(OCc1ccccc1)[C@H]1c2cc(C#N)ccc2OC(C)(C)[C@H]1O,scaled lipid accumulation score,[1],≤ 0
N[C@@H]1CCN(O)C1=O,scaled lipid accumulation score,[1],≤ 0
CCCCCCCCCCCCCCCC(=O)NC[C@@H](C)O [R-Palmitoyl-(2-methyl) Ethanolamide],scaled lipid accumulation score,[2],≤ 0
COc1ccc2c(c1OC)C(=O)O[C@@H]2[C@H]1c2c(cc3c(c2OC)OCO3)CCN1C [Noscapine hydrochloride],scaled lipid accumulation score,library stock concentration: 4.4 mM,0.008
same,scaled lipid accumulation score,[1],0.011 and 0.074
COc1cc2c3cc1Oc1c(OC)c(OC)cc4c1[C@@H](Cc1ccc(OC(=O)c5ccc([N+](=O)[O-])cc5)c(c1)Oc1ccc(cc1)C[C@@H]3N(C)CC2)N(C)CC4 [E6 berbamine],scaled lipid accumulation score,library stock concentration: 6.6 mM,0.933 (active)
COc1ccc2cc1Oc1ccc(cc1)C[C@H]1c3c(cc4c(c3Oc3cc5c(cc3OC)CCN(C)[C@@H]5C2)OCO4)CCN1C [Cepharanthine] [listing 1 of 2 here],scaled lipid accumulation score,[1],0.689
COc1ccc2cc1Oc1ccc(cc1)C[C@@H]1c3c(cc4c(c3Oc3cc5c(cc3OC)CCN(C)[C@H]5C2)OCO4)CCN1C [Cepharanthine],scaled lipid accumulation score,[3],1.03 (active)
COc1cc2c(cc1OC)[C@@H]1Cc3ccc(OC)c(OC)c3CN1CC2 [Rotundine],scaled lipid accumulation score,[3],≤ 0
same,scaled lipid accumulation score,[1],≤ 0
COc1ccc2cc1Oc1ccc(cc1)C[C@H]1c3cc(c(OC)cc3CCN1C)Oc1c(OC)c(OC)cc3c1[C@H](C2)N(C)CC3 [Tetrandrine],scaled lipid accumulation score,,0.685
same,scaled lipid accumulation score,[3],0.783
same,scaled lipid accumulation score,[1],0.45
COc1cc2c3cc1Oc1cc(ccc1O)C[C@@H]1c4c(cc(OC)c(O)c4Oc4ccc(cc4)C[C@@H]3N(C)CC2)CC[N+]1(C)C [Tubocurarine chloride],scaled lipid accumulation score,library stock concentration: 3.1 mM,≤ 0
COc1ccc2c(c1OC)C(=O)O[C@@H]2[C@H]1c2c(cc3c(c2OC)OCO3)CCN1C [Noscapine hydrchloride],scaled lipid accumulation score,[1],≤ -0.055
COc1ccc2c(c1OC)C(=O)O[C@@H]2[C@H]1c2c(cc3c(c2OC)OCO3)CCN1C [Noscapine],scaled lipid accumulation score,,≤ 0
COc1ccc2cc1Oc1ccc(cc1)C[C@H]1c3c(cc4c(c3Oc3cc5c(cc3OC)CCN(C)[C@@H]5C2)OCO4)CCN1C [Cepharanthine] [listing 2 of 2 here],scaled lipid accumulation score,[1],0.944 (active)
COc1cc2c(c(OC)c1OC)-c1c(cc3c(c1OC)OCO3)CC(C)C(C)C2 (configuration not stated) [Schisandrin B (Sch B)],scaled lipid accumulation score,[3],≤ 0
same,scaled lipid accumulation score,[1],≤ -0.001
COc1ccc2cc1Oc1ccc(cc1)C[C@H]1c3cc(c(OC)cc3CCN1C)Oc1c(OC)c(OC)cc3c1[C@H](C2)N(C)CC3 [Tetrandine],scaled lipid accumulation score,library stock concentration: 8 mM,0.535
Cc1cc(C(N)=O)ccc1-n1c(CCC(=O)O)ccc1-c1ccc(-n2ccnc2)cc1,scaled lipid accumulation score,[3],≤ -0.009
same,scaled lipid accumulation score,[1],≤ 0
"O=C(O)c1ccc2c(c1)CCCC2 [5,6,7,8-tetrahydro-2-Naphthoic Acid]",scaled lipid accumulation score,[2],≤ 0
CS(=O)(=O)c1ccc(Cn2c3c(c4cc(F)cc(F)c42)CCCC3CC(=O)O)cc1 (configuration not stated),scaled lipid accumulation score,[1],≤ -0.006
O=C(O)c1ccc2c(c1)nc(Nc1cccc(Cl)c1)c1ccncc12 [CX-4945 (Silmitasertib)],scaled lipid accumulation score,[3],≤ 0
same,scaled lipid accumulation score,[1],≤ 0
O=C(O)c1ccc2c(c1)nc(Nc1cccc(Cl)c1)c1ccncc12,scaled lipid accumulation score,[5],≤ -0.005
same,scaled lipid accumulation score,[6],≤ -0.005
same,scaled lipid accumulation score,[1],≤ -0.005
OC[C@H]1O[C@H]([S-])[C@H](O)[C@@H](O)[C@@H]1O.[Au+] [Aurothioglucose],scaled lipid accumulation score,library stock concentration: 5.1 mM,0.336
same,scaled lipid accumulation score,[1],0.397
"Oc1cc(O)c2c(c1)O[C@H](c1ccc(O)c(O)c1)[C@@H](O)C2 (racemic) [Catechin-(+,-) hydrate]",scaled lipid accumulation score,,≤ 0
CCCCCCCCCCCCCCCCOCC(CO)OC (configuration not stated) [1-Hexadecyl-2-O-methyl-glycerol],scaled lipid accumulation score,[2],0.003
"CCCCC(C)(C)[C@H](O)C=C[C@H]1[C@H](O)CC(=O)[C@@H]1CCCCCCC(=O)O [16,16-dimethyl Prostaglandin E1]",scaled lipid accumulation score,[2],≤ 0
